Source: the supplement of paper PMC7411640
Where a name gives a salt, the structure may show the parent alone.

System: MDA-MB-468
Test: phospho-S6 immunofluorescence (DAPI-normalised), per-plate z-score; higher = higher phospho-S6 signal (less pathway suppression)
Settings: 24 h
Protocol: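 GPCR-targeted compound library (MedChemExpress HY-L006) tested on MDA-MB-468 PTEN-null TNBC cells in 384-well plates at 0.1, 1 or 10 uM, combined with vehicle, GDC0941 450 nM or lapatinib 1 uM, for 24 h. Phospho-S6 (S240/244) immunofluorescence normalised to DAPI and expressed as a per-plate z-score; values are the mean of biological triplicates.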

SMILES | phospho-S6 immunofluorescence (z-score) (co-treatment: GDC0941 450 nM) | phospho-S6 immunofluorescence (z-score) (co-treatment: lapatinib 1 uM) | phospho-S6 immunofluorescence (z-score) (co-treatment: vehicle)
O=C(O[C@@H]1C[C@@H]2C[C@H]3C[C@H](C1)N2CC3=O)c1c[nH]c2ccccc12 [Dolasetron] (compound 10 µM) | -0.34 | -0.11 | -0.46
CN1CC2c3ccccc3Oc3ccc(Cl)cc3C2C1 (configuration not stated) [Asenapine (maleate)] (compound 10 µM) | 0.37 | -1.57 | -0.61
O=C(Nc1ccccc1)C12CC1C(=NO)c1ccccc1O2 (configuration not stated) (compound 10 µM) | -0.19 | -0.81 | 0.75
OCCOCCN1CCN(C(c2ccccc2)c2ccc(Cl)cc2)CC1 (configuration not stated) [Hydroxyzine (dihydrochloride)] (compound 10 µM) | 0.45 | -0.69 | 0.24
c1ccc2c(CC3=NCCN3)cccc2c1 [Naphazoline (hydrochloride)] (compound 10 µM) | -0.78 | 0.03 | 0.05
COc1ccc(/C=C/C(=O)Nc2ccccc2C(=O)O)cc1OC [Tranilast] (compound 10 µM) | 1.77 | -0.19 | 0.33
CC[C@H](NC(=O)c1c(O)c(-c2ccccc2)nc2ccccc12)c1ccccc1 [Talnetant] (compound 10 µM) | 0.6 | 0.47 | 0.13
CC(C)c1cc(-c2ccc(F)c3ccccc23)nc(N)n1 (compound 10 µM) | -1.03 | 1.27 | 1.08
Cc1cc(C(C)(C)C)cc(C)c1CC1=NCCN1 [Xylometazoline (hydrochloride)] (compound 10 µM) | 0.43 | -0.12 | -0.38
CC(=O)Oc1cc(C(C)C)c(OCCN(C)C)cc1C [Moxisylyte (hydrochloride)] (compound 10 µM) | 0.49 | -0.11 | -1.23
C[N+](C)(C)CCOC(N)=O [Carbamoylcholine (chloride)] (compound 10 µM) | 0.06 | 0.02 | 0.87
CCCC(=O)OC(CNC(C)(C)C)COc1nsnc1N1CCOCC1 (racemic) [(RS)-Butyryltimolol] (compound 10 µM) | 0.09 | -0.58 | -0.47
COc1ccc2c(c1OC)C(=O)O[C@@H]2[C@H]1c2c(cc3c(c2OC)OCO3)CCN1C [Noscapine] (compound 10 µM) | 0.49 | 0.12 | 0.47
CC(C)=CCC[C@](C)(O)[C@H]1CC[C@]2(C)[C@@H]1[C@H](O)C[C@@H]1[C@@]3(C)CC[C@H](O)C(C)(C)[C@@H]3[C@@H](O)C[C@]12C [(20S)-Protopanaxatriol] (compound 10 µM) | -1.71 | -2.12 | -0.03
CC[C@H](C)[C@@H]1NC(=O)[C@H](Cc2ccc(O)cc2)NC(=O)[C@@H](N)CSSC[C@@H](C(=O)N2CCC[C@H]2C(=O)N[C@@H](CC(C)C)C(=O)NCC(N)=O)NC(=O)[C@H](CC(N)=O)NC(=O)[C@H](CCC(N)=O)NC1=O [Oxytocin (acetate)] (compound 10 µM) | -0.77 | -0.07 | -0.87
CC(C)(C)NC[C@H](O)COc1nsnc1N1CCOCC1 [(S)-Timolol (Maleate)] (compound 10 µM) | -0.17 | 0.33 | -0.06
Cc1ccc(/C(=C\CN2CCCC2)c2cccc(/C=C/C(=O)O)n2)cc1 [Acrivastine] (compound 10 µM) | 0.27 | 0.6 | 0.62
COC1CCC(C(=O)c2ccc3nc4c(cc3c2)CCCO4)CC1 (configuration not stated) (compound 10 µM) | -0.83 | 0.85 | 0.02
COc1cc2nc(C3CC3)nc(N3CCN(c4ccccc4OC)CC3)c2cc1OC (compound 10 µM) | -1.77 | -0.08 | 0.05
CC1(C)CN2C(CSC(=NC3CCCCC3)NC3CCCCC3)=CSC2=N1 [IT1t (dihydrochloride)] (compound 10 µM) | -2.08 | -0.41 | -1.11
CC(C)NCC(O)COc1cccc2ccccc12 (configuration not stated) [Propranolol (hydrochloride)] (compound 10 µM) | 0.53 | 0.73 | 0.21
OCCOCCN1CCN(C(c2ccccc2)c2ccccc2)CC1 [Decloxizine (dihydrochloride)] (compound 10 µM) | 0.55 | -0.6 | -0.19
Cc1ccc(Sc2ccccc2N2CCNCC2)c(C)c1 [Vortioxetine (hydrobromide)] (compound 10 µM) | -5.79 | -11.4 | -9.37
Cc1ccc(F)cc1C(=O)Nc1ccc(C(=O)N2Cc3cccn3Cc3ccccc32)c(Cl)c1 [Lixivaptan] (compound 10 µM) | -2.79 | -0.79 | 0.62
CCCCc1ncc(/C=C(\Cc2cccs2)C(=O)O)n1Cc1ccc(C(=O)O)cc1 [Eprosartan (mesylate)] (compound 10 µM) | 0.37 | 0.05 | 0.01

SMILES | phospho-S6 immunofluorescence (z-score) (co-treatment: GDC0941 450 nM) | phospho-S6 immunofluorescence (z-score) (co-treatment: lapatinib 1 uM) | phospho-S6 immunofluorescence (z-score) (co-treatment: vehicle)
Cc1cc(Cn2cnc3c2CC(C(=O)O)N(C(=O)C(c2ccccc2)c2ccccc2)C3)ccc1N(C)C (configuration not stated) (compound 10 µM) | -0.71 | 0.17 | 0.29
C#CCOc1ccc2c(c1)c(-c1ccc(C(C)C)cc1)nc(=O)n2C(C)C [Calcium-Sensing Receptor Antagonists I] (compound 10 µM) | -3.51 | -4.39 | -4.18
Cc1cccn2c(=O)c(-c3nnn[nH]3)cnc12 [Pemirolast (potassium)] (compound 10 µM) | -0.3 | -0.65 | -1.33
CCNC(=O)[C@@H]1CCCN1C(=O)[C@H](CCCNC(=N)N)NC(=O)[C@H](CC(C)C)NC(=O)[C@@H](COC(C)(C)C)NC(=O)[C@H](Cc1ccc(O)cc1)NC(=O)[C@H](CO)NC(=O)[C@H](Cc1c[nH]c2ccccc12)NC(=O)[C@H](Cc1cnc[nH]1)NC(=O)[C@@H]1CCC(=O)N1 [Buserelin (Acetate)] (compound 10 µM) | 0.78 | 0.63 | 0.53
C[C@@H]1C[C@H]2[C@@H]3CCC4=CC(=O)C=C[C@]4(C)[C@@]3(F)[C@@H](O)C[C@]2(C)[C@@]1(O)C(=O)CO [Dexamethasone] (compound 10 µM) | 0.1 | 0.34 | 1.02
CC(C)(Cc1ccc2ccccc2c1)NC[C@@H](O)COc1cccc(Cl)c1C#N (compound 10 µM) | -3.37 | -8.76 | -10.1
CC[C@H](C)[C@H](NC(=O)[C@H](Cc1ccc(O)cc1)NC(=O)[C@@H]1CCCN1C(=O)[C@@H](NC(=O)[C@@H](N)CCCCN)[C@@H](C)CC)C(=O)N[C@@H](CC(C)C)C(=O)O [Neuromedin N] (compound 10 µM) | 0.27 | -0.01 | -0.38
CCc1cnc(N2CCC(c3nc(COc4ccc(-n5cnnn5)cc4)cs3)CC2)nc1 (compound 10 µM) | -3.23 | -3.56 | -6.72
CCOc1nc2cccc(C(=O)O)c2n1Cc1ccc(-c2ccccc2-c2noc(=O)[nH]2)cc1 [Azilsartan] (compound 10 µM) | -0.76 | 0.26 | -0.54
N[C@@H](CCC(=O)O)C(=O)[O-].[Na+] [L-Glutamic acid monosodium salt] (compound 10 µM) | 0.12 | -0.6 | -0.39
O=C(O)COCCN1CCN(C(c2ccccc2)c2ccc(Cl)cc2)CC1 (configuration not stated) [Cetirizine (dihydrochloride)] (compound 10 µM) | -0.15 | 0.74 | 0.52
CCc1cc(-c2noc(-c3cc(OC)nc(C4CCCC4)c3)n2)cc(C)c1OC[C@@H](O)CO [Cenerimod] (compound 10 µM) | -3.08 | -4.72 | -4.14
Cc1nccn1CC1CCc2c(c3ccccc3n2C)C1=O (configuration not stated) [Ondansetron (hydrochloride dihydrate)] (compound 10 µM) | 0.11 | -0.58 | 0.16
CN(C)CCc1c[nH]c2ccc(C[C@H]3COC(=O)N3)cc12 [Zolmitriptan] (compound 10 µM) | 0.87 | 0.6 | -0.48
C=C[C@@]1(C)CC(=O)[C@]2(O)[C@@]3(C)[C@@H](O)CCC(C)(C)[C@@H]3[C@H](O)[C@H](OC(C)=O)[C@@]2(C)O1 [Forskolin] (compound 10 µM) | 1.82 | 2.65 | 0.23
COc1cc(N)c(Cl)cc1C(=O)NC1CCN(CCCOc2ccc(F)cc2)CC1OC (configuration not stated) [Cisapride] (compound 10 µM) | -1.02 | -1.88 | -0.58
C[C@]12CCC(=O)C=C1CC[C@@H]1[C@@H]2[C@@H](O)C[C@@]2(C)[C@H]1CC[C@]2(O)C(=O)CO [Hydrocortisone] (compound 10 µM) | -4.8 | -4.13 | -2.96
CC1(C)C(=O)N(CCN2CCC(C(=O)c3ccc(F)cc3)CC2)c2ccccc21 (compound 10 µM) | -0.29 | -0.77 | 0.28
COc1cc(NC(=O)c2ccccn2)ccc1Cl (compound 10 µM) | -0.65 | -0.21 | 0.28
O=C(NCC(=O)N1CC[C@H](N[C@H]2CC[C@@](O)(c3ccc(-c4ncccn4)cn3)CC2)C1)c1cccc(C(F)(F)F)c1 (compound 10 µM) | -0.86 | -0.77 | 0.76
CN1CCN2c3ncccc3Cc3ccccc3C2C1 (configuration not stated) [Mirtazapine] (compound 10 µM) | 0.65 | 0.99 | -0.48
CCC(=O)O[C@]1(C(=O)SCF)[C@H](C)C[C@H]2[C@@H]3C[C@H](F)C4=CC(=O)C=C[C@]4(C)[C@@]3(F)[C@@H](O)C[C@@]21C [Fluticasone (propionate)] (compound 10 µM) | 0.26 | -0.29 | -0.43
CCN1CCC[C@H]1CNC(=O)c1cc(S(N)(=O)=O)ccc1OC [Levosulpiride] (compound 10 µM) | 0.22 | 0.89 | -0.63
NC(=O)NC1NC(=O)NC1=O (configuration not stated) [Allantoin] (compound 10 µM) | 0.67 | 0.13 | -0.01
